NCOA3 inh: inhibitors of human steroid receptor coactivator 3 (SRC3). Q9Y6Q9. HEK293 GAL4-SRC3 luciferase reporter, luminescence. inhibition, % at 3.6 µM. 360,000 tested, 0.17% active;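 active = inhibition above a per-campaign cutoff, the mean of all compounds plus 3 SD, cut at about 60% in these data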;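 note: 0% = DMSO-treated cells and 100% = gossypol-treated cells at 36 µM; higher means less SRC3-driven luciferase light from the GAL4 reporter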
Target sequence (Q9Y6Q9 whole entry, looked up, the tested form may be a part): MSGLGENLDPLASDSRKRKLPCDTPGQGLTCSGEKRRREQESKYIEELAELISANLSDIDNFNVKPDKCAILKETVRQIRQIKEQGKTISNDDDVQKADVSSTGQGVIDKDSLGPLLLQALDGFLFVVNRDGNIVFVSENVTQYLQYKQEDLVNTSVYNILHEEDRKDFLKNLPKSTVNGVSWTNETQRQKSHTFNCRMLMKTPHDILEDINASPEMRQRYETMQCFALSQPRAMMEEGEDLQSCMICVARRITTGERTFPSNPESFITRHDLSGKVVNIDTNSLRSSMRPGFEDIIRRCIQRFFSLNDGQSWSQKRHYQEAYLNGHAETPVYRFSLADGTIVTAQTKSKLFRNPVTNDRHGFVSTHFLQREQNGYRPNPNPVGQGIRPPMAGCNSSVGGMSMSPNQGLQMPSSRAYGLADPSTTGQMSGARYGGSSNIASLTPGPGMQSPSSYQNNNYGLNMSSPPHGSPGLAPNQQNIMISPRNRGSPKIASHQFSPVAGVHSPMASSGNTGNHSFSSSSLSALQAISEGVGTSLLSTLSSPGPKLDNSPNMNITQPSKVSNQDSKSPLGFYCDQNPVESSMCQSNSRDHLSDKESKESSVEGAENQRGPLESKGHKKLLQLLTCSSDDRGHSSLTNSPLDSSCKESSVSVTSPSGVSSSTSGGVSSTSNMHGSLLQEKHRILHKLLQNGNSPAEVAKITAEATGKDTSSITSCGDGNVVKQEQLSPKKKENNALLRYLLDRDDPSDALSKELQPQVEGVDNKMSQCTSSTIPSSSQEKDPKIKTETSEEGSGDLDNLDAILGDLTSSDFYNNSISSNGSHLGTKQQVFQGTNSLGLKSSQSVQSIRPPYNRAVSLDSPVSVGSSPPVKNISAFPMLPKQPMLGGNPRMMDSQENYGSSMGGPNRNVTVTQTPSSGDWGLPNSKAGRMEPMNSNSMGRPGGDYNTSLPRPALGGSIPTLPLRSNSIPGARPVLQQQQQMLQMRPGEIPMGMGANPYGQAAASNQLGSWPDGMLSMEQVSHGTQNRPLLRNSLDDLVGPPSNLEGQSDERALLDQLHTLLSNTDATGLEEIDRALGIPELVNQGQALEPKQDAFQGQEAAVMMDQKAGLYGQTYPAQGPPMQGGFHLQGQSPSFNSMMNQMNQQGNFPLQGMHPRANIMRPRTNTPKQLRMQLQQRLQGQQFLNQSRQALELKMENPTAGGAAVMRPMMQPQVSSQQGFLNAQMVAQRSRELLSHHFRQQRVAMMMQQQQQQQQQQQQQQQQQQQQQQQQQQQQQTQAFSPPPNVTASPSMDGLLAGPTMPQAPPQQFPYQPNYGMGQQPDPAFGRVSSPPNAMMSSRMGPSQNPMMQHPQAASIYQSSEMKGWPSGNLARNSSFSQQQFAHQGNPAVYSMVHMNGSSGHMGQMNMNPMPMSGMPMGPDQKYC
Gli-Sufu block: Gli-Sufu pathway antagonism; Sufu-KO-LIGHT fibroblasts, Gli luciferase reporter luminescence; inhibition, % at 5 µM; 340,000 tested, 0.74% active; AID 588413;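 active = inhibition above about 55%, limit read from the data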;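 note: 0% = DMSO-treated cells and 100% = wells with medium but no cells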
NR2F2 inh: blocks human COUP-TFII nuclear receptor | P24468 | HEK293T NGFI-A luciferase reporter, luminescence | inhibition, % at 8.6 µM | 370,000 tested, 0.7% active | AID 686940;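 active = inhibition above a per-plate cutoff, mean inhibition of test wells between control levels plus 3 SD, cut at about 38% in these data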;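 note: cells cotransfected with COUP-TFII expression vector driving the NGFI-A reporter; 0% = median of COUP-TF2 test wells and 100% = reporter-only cells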
LRH-1 inv ag: NR5A2 inverse agonism in reporter assay | O00482 | HEK293T StAR-luciferase reporter, LRH-1 transfected, 24 h | inhibition, % at 3.6 µM | 360,000 tested, 0.13% active | AID 602396;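 active = inhibition above the mean inhibition of all tested compounds plus 3 SD, cut at about 73% in these data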;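 note: 0% = DMSO wells and 100% = reporter-only cells lacking LRH-1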
SRC1 inh: inhibits human SRC1 coactivator; HEK293 GAL4-SRC1 luciferase reporter, luminescence; 360,000 tested, 0.12% active; AID 588354; inhibition, % at 3.6 µM;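 active = inhibition above the campaign mean plus 3 SD, with each screening campaign given its own cutoff, cut at about 60% in these data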;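 note: 0% = DMSO treated cells and 100% = gossypol at 36 µM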
NCOA2 inhibitor: inhibits human steroid receptor coactivator 2; Q15596; HEK293 GAL4-SRC2 luciferase reporter, luminescence; inhibition, % at 9 µM; 370,000 tested, 0.17% active; AID 651957;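 active = inhibition above the mean inhibition of all tested compounds plus 3 SD, set per campaign, cut at about 52% in these data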;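 note: 0% = DMSO treated cells and 100% = cells given Gossypol at 36 µM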
VP16 Luc counter: VP16 inhibition counter-screen for COUP-TFII. HEK293 Gal4-VP16 luciferase reporter, luminescence. AID 687007. shares compounds with NR2F2 inh. inhibition, % at 8.5 µM. 2,500 tested, 25% active; in the data active = inhibition above about 13%
COUP-TFII conf: COUP-TFII (NR2F2) inhibition, confirmation assay; shares compounds with NR2F2 inh; 2,500 tested, 45% active; HEK293 NGFI-A luciferase reporter, luminescence; inhibition, % at 8.5 µM;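 active = mean inhibition over three repeats above a set limit taken from the earlier primary screen, cut at about 38% in these data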;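 note: 100% = cells given the luciferase reporter alone without the COUP-TF2 vector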
Numbers without * were called inactive; nt = no result shown. In the library only some 1.3% were active in any assay of this set; here they are far more common.

SMILES | NCOA3 inh | Gli-Sufu block | NR2F2 inh | LRH-1 inv ag | SRC1 inh | NCOA2 inhibitor | VP16 Luc counter | COUP-TFII conf
COc1ccccc1OCC(=O)Nc1ccc(NC(=O)COc2ccccc2OC)cc1 | 14 | -7 | 5 | 14 | -8 | -6 | nt | nt
Cc1ccc(NC(=O)Cc2n[nH]c(=O)c3ccccc23)cc1S(=O)(=O)N1CCCCCC1 | -7 | 41 | 38* | -6 | -3 | 23 | -2 | 17
Cc1ccc(S(=O)(=O)N(C)c2ccc(C(=O)N3CCN(Cc4ccc5c(c4)OCO5)CC3)cc2)cc1 | 10 | 14 | 56* | 33 | 29 | 22 | 5 | 39*
CC(=O)CCSc1ncnc2sc(-c3ccccc3)cc12 | -68 | -75 | -26 | -166 | -110 | -74 | nt | nt
CCOc1ccc(C(=O)Nc2ccc(N3CCN(C(C)=O)CC3)cc2)cc1[N+](=O)[O-] | 8 | 5 | -4 | 10 | -9 | 1 | nt | nt
Cc1ccc(C(=O)N/N=C\c2ccc([N+](=O)[O-])s2)cn1 | 19 | 33 | 40* | 38 | 6 | 27 | 31* | 20
CCc1ccc(NC(=O)C2CCN(S(=O)(=O)c3ccc4c(c3)NC(=O)C(C)S4)CC2)cc1 (stereo not drawn) | 3 | 26 | 58* | -8 | 1 | 17 | 8 | 40*
CCC(=O)N1CCc2cc(S(=O)(=O)CCC(=O)Nc3ccc(CC)cc3)ccc21 | 1 | 4 | -4 | -12 | -32 | 20 | nt | nt
Cc1ccc(C(=O)Nc2cnc3ccccc3c2)cc1 | 33 | -110 | 71* | 21 | 31 | 72* | 24* | 48*
CC1OC(CC(=O)O)CC2=C1C(=O)c1c(O)cccc1C2=O (stereo not drawn) | 93* | 91* | 105* | 97* | 70* | 96* | 98* | 110*
CN(C)S(=O)(=O)N1CCC(Oc2cccc(C(=O)NC3CCCCCC3)c2)CC1 | 11 | 47 | 63* | 39 | 18 | 24 | 5 | 66*
CC(C)CCOc1cccc(OCC(=O)Nc2ccncc2)c1 | 33 | 22 | 62* | 45 | 7 | 34 | -3 | 55*
O=C(CCCSc1ccccc1)Nc1ccc(Cl)c(S(=O)(=O)N2CCOCC2)c1 | 4 | 8 | 40* | 3 | 6 | 14 | 12 | 26
O=C(CN1C(=O)C(c2ccc(F)cc2)=NC12CCCC2)Nc1ccc(F)cc1 | 24 | 41 | 39* | 41 | 16 | 21 | -5 | 28
C=CCn1c(COc2cccc(C)c2C)nnc1SCC(=O)N1CCN(c2ccccc2)CC1 | 0 | 28 | 44* | 10 | 1 | 0 | 11 | 38*
Cc1oc(-c2ccc(Cl)cc2)nc1CN1CCCC(C(=O)NCc2cccnc2)C1 (stereo not drawn) | 16 | 12 | 52* | 28 | 8 | 4 | 13 | 46*
O=[N+]([O-])c1ccc(CN2CCN(c3ccc([N+](=O)[O-])cc3)CC2)cc1 | 11 | 20 | 40* | 21 | 5 | 13 | 4 | 20
CC1=C(C(=O)OCc2ccc3c(c2)OCO3)C(c2ccccc2OCc2ccccc2)NC(=O)N1 (stereo not drawn) | 17 | 10 | 22 | 14 | 19 | 1 | nt | nt
Cc1ccc2nc(-c3ccccc3)cn2c1 | 36 | 18 | 53* | 11 | 28 | 67* | -5 | 21
CN(Cc1ccc(OC(F)F)cc1)C(=O)c1cccc(S(=O)(=O)N2CCN(c3ccccc3)CC2)c1 | 23 | 41 | 67* | 28 | 9 | 24 | 13* | 55*
COCC(=O)Nc1ccc2c(c1)[C@H]1C[C@@H](CC(=O)NCC3CC3)O[C@H](CO)[C@H]1O2 | nt | nt | 2 | nt | nt | -9 | nt | nt
COc1ccc(N2CCN(S(=O)(=O)c3ccc4c(c3)NC(=O)C(C)S4)CC2)cc1 (stereo not drawn) | 4 | -5 | 42* | 10 | 6 | 20 | -8 | 11
O=C(CCCCCn1c(=S)[nH]c2ccc(N3CCOCC3)cc2c1=O)NCc1ccc2c(c1)OCO2 | -19 | 1 | -7 | -6 | -19 | 3 | nt | nt
C=CCN(c1ccccc1OC)S(=O)(=O)c1ccc(Cl)c(C(=O)Nc2ccc(N3CCOCC3)cc2)c1 | 28 | -4 | 43* | 21 | 15 | 3 | 4 | 25
CN(Cc1cccc(F)c1)C(=O)c1cccc(S(=O)(=O)N2CCN(Cc3ccccc3)CC2)c1 | 0 | 7 | -14 | -8 | -24 | 9 | nt | nt
SMILES | NCOA3 inh | Gli-Sufu block | NR2F2 inh | LRH-1 inv ag | SRC1 inh | NCOA2 inhibitor | VP16 Luc counter | COUP-TFII conf
Cc1[nH]c2ccccc2c1C(=O)C(C)OC(=O)C1CCC1 (stereo not drawn) | -4 | 2 | 8 | 11 | 2 | 4 | nt | nt
CCOC(=O)c1ccc(NC(=O)c2ccc(CN3CCc4ccccc4C3)cc2)cc1 | 23 | -7 | 51* | 34 | 30 | 6 | -8 | 54*
CCOC(=O)C1=C(C)OC(N)=C(C#N)C1c1cc2cc(C)ccc2nc1N1CCCCC1 (stereo not drawn) | -16 | -10 | -2 | 4 | -14 | -32 | nt | nt
O=C(O)C(=Cc1ccc([N+](=O)[O-])cc1)c1ccccc1 | nt | nt | 1 | nt | nt | -10 | nt | nt
COc1ccc(NC(=O)Cn2c(C)cc(=O)c3ccccc32)cc1 | 21 | 46 | 55* | 42 | 3 | 16 | 0 | 26
COc1cc(C(C(=O)NCC2CCCO2)N(C(=O)Cn2nnc3ccccc32)c2ccc(C(C)=O)cc2)ccc1O (stereo not drawn) | -25 | -6 | -11 | -6 | -1 | -18 | nt | nt
CCC(=NC(C)c1ccccc1)c1c(O)n(C)c(=O)n(C)c1=O (stereo not drawn) | 27 | 40 | 56* | 19 | 13 | 22 | -1 | 29
CCCCCCCCCCCCCCCC[n+]1ccc(C(N)=O)cc1 | 18 | 17 | 16 | 13 | -3 | 14 | nt | nt
CCOc1ccc2[nH]c3c(NCCc4ccc(OC)c(OC)c4)ncnc3c2c1 | 16 | 15 | 49* | -1 | -29 | -10 | -11 | 5
O=C(NC1CCCCN(Cc2cccc(C(F)(F)F)c2)C1=O)c1ccc(COc2ccccc2)cc1 (stereo not drawn) | nt | nt | 66* | nt | nt | 12 | 10 | 62*
O=C(c1ccc2c(=O)n(-c3ccccc3)c(=S)[nH]c2c1)N1CCN(c2ccccc2)CC1 | -11 | 0 | 8 | -3 | 5 | -1 | nt | nt
O=C1CC(c2ccc3c(c2)OCCO3)Oc2ccc([N+](=O)[O-])cc21 (stereo not drawn) | 53 | 29 | 42* | 43 | 57 | -1 | 20* | 67*
CC(=O)Nc1cc(-c2cccc(F)c2)cn2c(-c3ccc(F)cc3)cnc12 | -23 | nt | 13 | -23 | 1 | 13 | nt | nt
O=C(Nc1cccc2ncccc12)c1ccc(OCc2ccccc2)cc1 | 11 | 28 | 43* | -1 | -5 | 3 | -9 | 16

Bioassay records: PubChem, several laboratories
